The structures appear in SMILES notation. This is part of a sample that, as a whole, favours compounds with a hit. Of some 83,000 tested, about 20% had one in any assay.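 Testing used 96-well plates and a 48-hour single-concentration exposure. Example: -40 means 40% of the starting cells died.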 Activity calls are given as the source filed them.

This assay concerns U251 CNS. As to the kind of experiment: NCI-60 one-dose screen, 48 h (100 = growth as untreated, 0 = no growth, -100 = all killed). To be noted: 10 µM. Here is the method:
Growth inhibition of the U251 human tumor cell line is measured as a screen for anti-cancer activity. Cells are grown in 96 well plates and exposed to the test compound for 48 hours. Compounds are tested at a single concentration, which is 10^-5 M for most compounds. The reported endpoint is percent growth (GI% or GIPRCNT), where numbers from 0 - 100% represent growth inhibition, and numbers from -100% - 0 represent cell death. For example, a value of 40 represents 60% growth inhibition. A value of 0 means no net growth occurred over the course of the experiment. A value of -40 indicates 40% of cells at the beginning of the experiment died by the end of the experiment. A value of -100 means all cells are dead at the end of the experiment.
NCI-60 Human Tumor Cell Lines Screen was performed using the standard one-dose NCI protocol, which is described in more detail at https://dtp.cancer.gov/discovery_development/nci-60/default.htm.
Compounds with GIPRCNT values below 10 were considered active. Activity score was based on GIPRCNT using the following formula: […]
Score is 0 for GIPRCNT values of 100 or above, 50 for GIPRCNT values of 0, and 100 for GIPRCNT values of -100.
In the case of `Cc1ccc(C(C)C)cc1NC(=O)c1ccccc1O`, the growth is 41% (inactive).

With `COc1ccc(C(=O)/C=C/c2cc(F)cc(C(F)(F)F)c2)cc1S(N)(=O)=O`, the growth was -72.9% (active).

Take `O=C(c1ccc(Cl)cc1)C1[C@H](c2ccc(Br)cc2)[C@@H](c2ccccc2)NC12C(=O)Nc1ccc(Br)cc12` (stereo not given in full): the growth was -79.9% (active).

Take `CC(=O)c1ccc(NC(=O)NCn2c(=O)[nH]c3ccccc3c2=O)cc1`: the growth was 86.7% (inactive).

With `O=C(c1ccc(O)cc1)C1[C@H](c2ccccc2Br)[C@@H](c2ccccc2)NC12C(=O)Nc1ccc(Br)cc12` (stereo not given in full), the growth is 26.5% (inactive).

Consider `O=C(CSc1nnc(-c2c[nH]c3ccccc23)n1-c1ccccc1)Nc1ccc(C(=O)/C=C/c2ccc(Cl)cc2)cc1`, for which the growth was 73.9% (inactive).

On to `CC(=O)Nc1nc(-c2ccc(N3CCN(C)CC3)c(NS(=O)(=O)c3cccc4c(N(C)C)cccc34)c2)cs1`, for which the growth is 28.1% (inactive).

`CCOC(=O)C1=C(N)N(c2ccc(Cl)cc2)C2=C(C(=O)CC(C)(C)C2)C1c1ccc(N2CCOCC2)cc1` (stereo not given): the growth is 88.2% (inactive).

Turning to `CC(C)(C)Nc1nc2cc(Cl)c(Cl)cc2nc1S(C)(=O)=O`, the growth was 68.7% (inactive).

For `O=c1oc2ccccc2cc1-c1csc(N=Nc2c(O)[nH]c3ccc(Br)cc23)n1`, the growth was 40.4% (inactive).

For the compound `Cc1ccc(NCC(=O)Nn2c(COc3ccccc3)nc3ccccc3c2=O)cc1`, the growth was 62.2% (inactive).

Consider `COc1ccc2[nH]cc(/C=N/Nc3ccc(Br)cn3)c2c1`, for which the growth is 20.1% (inactive).

In the case of `CCOC(=O)C(Cc1ccccc1)N1C(=O)/C(=C/N2N=C(c3ccc(OC)cc3)CC2c2ccc3ccccc3c2)SC1=S` (stereo not given), the growth was -26.8% (active).

For the compound `CN1C(=O)N(C)C2SC(N/N=C/c3ccc(F)cc3)=NC21` (stereo not given), the growth is 35.4% (inactive).

Turning to `CC[C@@]1(O)C(=O)OCc2c1cc1n(c2=O)Cc2c-1nc1cc(F)c(C)c3c1c2[C@@H](N)CC3`, the growth is -42.1% (active).

As to `O=C(Cn1nc(-c2ccccc2)ccc1=O)NN1C(=O)c2ccccc2C1=O`, the growth is 102% (inactive).

As for `OCCCNc1oc(-c2ccccc2)nc1[P+](c1ccccc1)(c1ccccc1)c1ccccc1`, the growth was 13.7% (inactive).

For `Cn1c(O)c(N=Nc2nc(-c3cc4ccccc4oc3=O)cs2)c2cc(Br)ccc21`, the growth is 21.3% (inactive).

Take `Cc1ccc2nc(-c3ccc(-c4nnc(SCC(=O)Nc5ccc(Cl)cc5)o4)cc3)[nH]c2c1`: the growth is -21% (active).

For the compound `COc1cc(/C=C/C(=O)c2ccc(S(=O)(=O)NCCNc3nc(Nc4ccc(F)cc4)nc(N(C)C)n3)cc2)cc(OC)c1OC`, the growth was -81.2% (active).

On to `O=C(Nc1cccc([N+](=O)[O-])c1)Nc1cccc([N+](=O)[O-])c1`, for which the growth was 88.7% (inactive).

As for `O=S(=O)(Nc1ncccn1)c1ccc(-n2c(-c3ccc(Br)cc3)nc(-c3ccccc3)c2-c2ccccc2)cc1`, the growth was 30.8% (inactive).

For the compound `O=C(c1ccc(O)cc1)C1[C@H](c2ccc(Br)cc2)[C@@H](c2ccccc2)NC12C(=O)Nc1ccc(Br)cc12` (stereo not given in full), the growth was -48.7% (active).

On to `Cc1ccc(-c2nc3ccc(C(=O)N=Nc4c(O)[nH]c5ccc([N+](=O)[O-])cc45)cc3[nH]2)cc1`, for which the growth was 5.86% (active).

Take `Nc1nc(-c2ccccc2)cc(-c2cc3ccccc3nc2Cl)n1`: the growth is 63.4% (inactive).

For the compound `O=c1[nH]c2ccccc2cc1CSc1ccc(Nc2nccc(-c3ccc4c(c3)OCO4)n2)cc1`, the growth is 75.8% (inactive).

On to `N#Cc1ccc(-c2nn(-c3ccc(C(=O)O)cc3)cc2CNc2ccc(Oc3ccccc3)cc2)cc1`, for which the growth is 33.9% (inactive).

Turning to `CC1=N/C(=C\c2ccc(N(C)C)cc2)C(=O)N1CCc1ccc(S(N)(=O)=O)cc1`, the growth is 91.8% (inactive).

With `O=c1oc2ccc(-c3ccc(F)cc3F)cc2c(=O)n1-c1ccc(Cl)c(C(F)(F)F)c1`, the growth was 7.99% (active).

For `CN(C)c1ccc(/C=C/C(=O)c2ccc(NC(=O)CN3C(=O)NC(C)(c4ccccc4)C3=O)cc2)cc1` (stereo not given), the growth is 46% (inactive).

For the compound `O=c1oc2ccc(-c3ccc(F)cc3F)cc2c(=O)n1-c1ccc(F)c(Cl)c1`, the growth is 7.08% (active).

Turning to `CN1CCO/C1=C(/NC(=O)c1ccc(Cl)cc1)[P+](c1ccccc1)(c1ccccc1)c1ccccc1`, the growth is 84.1% (inactive).

Turning to `CC1(C)CC[C@]2(C(=O)NCCCNCCCCNCCCN)CC[C@]3(C)C(=CC[C@@H]4[C@@]5(C)Cc6c([nH]c7ccccc67)C(C)(C)[C@@H]5CC[C@]43C)[C@H]2C1`, the growth is 89.5% (inactive).

On to `CC(=O)Nc1ccc(-c2cn(-c3cccc(C(=O)Nc4ccc(Cl)c(C(F)(F)F)c4)c3)nn2)cn1`, for which the growth is -59.5% (active).

Regarding `CC(=O)c1ccc(Nc2nc(SC(C)C)nc(-c3ccccc3)c2C#N)cc1`, the growth was 10.2% (inactive).

On to `O=C(NCCCCCCCCCC[P+](c1ccccc1)(c1ccccc1)c1ccccc1)c1ccc(-n2nc(-c3ccccc3O)nc2-c2ccccc2O)cc1`, for which the growth is -50% (active).

`O=C(Nc1ccncc1)c1ccc(-n2c(=O)[nH]c3ccccc3c2=O)cc1`: the growth is 99.7% (inactive).

For the compound `CC(=O)NCC1=C(C)C=C2C(=O)[C@](C)(O)C3(CC3)C(C)=C21`, the growth was -13.2% (active).

In the case of `CC1=C(C(=O)OC(C)C)C(c2ccc(O)cc2)NC(=S)N1` (stereo not given), the growth is 102% (inactive).

In the case of `COC1CC(Cn2cc(COc3ccc4ccc(=O)oc4c3)nn2)C(OCc2ccccc2)C(OCc2ccccc2)C1OCc1ccccc1` (stereo not given), the growth is 100% (inactive).

The values are drawn from PubChem BioAssay (NCI).
